Test results published in PubChem BioAssay (NCI).
Several values for one entry are separate records, joined by “and”; a condition that tells them apart may be missing. Equal entries are not always repeated. This is part of a sample that, as a whole, favours compounds with a hit. Of some 83,000 tested, about 20% had one in any assay.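 The endpoint reported here, percent growth, reads 100 for growth as untreated, 0 for no net growth and -100 for all cells dead.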 Activity calls are given as the source filed them. Rule for the calls: active = growth percent below 10; inactive = the rest.

How the values were obtained:
Experiment in all cases: NCI-60 one-dose screen, 48 h (100 = growth as untreated, 0 = no growth, -100 = all killed)
Conditions in all cases: 10 µM unless noted
NCI-H23 lung = test system: NCI-H23 lung
NCI-H226 lung = test system: NCI-H226 lung
NCI-H322M lung = test system: NCI-H322M lung
HOP-62 NSCLC = test system: HOP-62 NSCLC
NCI-H460 lung = test system: NCI-H460 lung
HOP-92 NSCLC = test system: HOP-92 NSCLC
NCI-H522 lung = test system: NCI-H522 lung
A549/ATCC NSCLC = test system: A549/ATCC NSCLC
786-0 renal = test system: 786-0 renal
DU-145 prostate = test system: DU-145 prostate
K-562 leukemia = test system: K-562 leukemia
MALME-3M melanoma = test system: MALME-3M melanoma
MDA-MB-231 breast = test system: MDA-MB-231 breast
RXF 393 renal = test system: RXF 393 renal
SF-268 CNS = test system: SF-268 CNS
SF-295 CNS = test system: SF-295 CNS
SF-539 CNS = test system: SF-539 CNS
UACC-257 melanoma = test system: UACC-257 melanoma
M14 melanoma = test system: M14 melanoma
COLO 205 colon = test system: COLO 205 colon

Measured: growth

CC1=CC(=O)C=CC1=Nc1ccc(N(C)C)cc1
81.2% (inactive) and 7.79% (active): HOP-92 NSCLC
62% (inactive) and 7.74% (active): K-562 leukemia
inactive: NCI-H226 lung 95.6% and 70.4% | NCI-H322M lung 99.2% and 88.2% | HOP-62 NSCLC 92.4% and 72% | NCI-H460 lung 103% and 70.1% | NCI-H522 lung 29.9% | A549/ATCC NSCLC 101% and 58.7% | 786-0 renal 95.2% and 76% | DU-145 prostate 107% and 71.8% | MALME-3M melanoma 112% and 66.4% | MDA-MB-231 breast 87.1% | RXF 393 renal 93.2% and 50.6% | SF-268 CNS 93.9% and 66.9% | SF-295 CNS 84.7% and 65.6% | SF-539 CNS 94.1% and 44.5% | UACC-257 melanoma 82%
87% (inactive) and -21.1% (active): NCI-H23 lung

CC(C)(C(=O)c1cccnc1)c1cccnc1
inactive: NCI-H23 lung 107% and 133% | NCI-H226 lung 96.6% and 89.7% | NCI-H322M lung 92% and 103% | HOP-62 NSCLC 109% and 103% | NCI-H460 lung 103% and 101% | HOP-92 NSCLC 89.3% | NCI-H522 lung 93.5% and 100% | A549/ATCC NSCLC 86.5% and 108% | 786-0 renal 103% and 99.5% | DU-145 prostate 112% and 114% | K-562 leukemia 104% and 115% | MALME-3M melanoma 96.3% and 125% | MDA-MB-231 breast 96.4% and 119% | RXF 393 renal 105% and 119% | SF-268 CNS 107% and 106% | SF-295 CNS 95.7% and 124% | SF-539 CNS 99.5% and 95.9% | UACC-257 melanoma 97.3% and 115% | M14 melanoma 101% and 92.2%

CC(=O)Oc1cc(C)c(OC(C)=O)c(C)c1C
inactive: NCI-H23 lung 97.3% | NCI-H226 lung 101% | NCI-H322M lung 112% | HOP-62 NSCLC 102% | NCI-H460 lung 105% | HOP-92 NSCLC 112% | NCI-H522 lung 103% | A549/ATCC NSCLC 107% | 786-0 renal 108% | COLO 205 colon 121% | DU-145 prostate 105% | K-562 leukemia 90.9% | MALME-3M melanoma 91.4% | MDA-MB-231 breast 91.4% | RXF 393 renal 125% | SF-268 CNS 107% | SF-295 CNS 107% | SF-539 CNS 101% | UACC-257 melanoma 105% | M14 melanoma 112%

CC1(C)OC(=O)C(=Cc2ccc(C#N)cc2)C(=O)O1
inactive: NCI-H23 lung 104% | NCI-H226 lung 92.6% | NCI-H322M lung 113% and 103% | HOP-62 NSCLC 90.6% and 114% | NCI-H460 lung 107% and 101% | HOP-92 NSCLC 87.9% | NCI-H522 lung 79% and 103% | A549/ATCC NSCLC 77.4% | 786-0 renal 104% and 98.1% | DU-145 prostate 109% and 107% | K-562 leukemia 101% and 96.7% | MALME-3M melanoma 110% and 99.3% | MDA-MB-231 breast 113% and 123% | RXF 393 renal 102% | SF-268 CNS 104% and 102% | SF-295 CNS 103% and 97.7% | SF-539 CNS 111% and 105% | UACC-257 melanoma 72.2% and 96.3% | M14 melanoma 106% and 105%

CCCCOC1NC(=O)NC(=O)C1(F)C(=O)OCC (stereo not drawn)
inactive: NCI-H23 lung 79.6% and 55.9% | NCI-H226 lung 101% and 102% | NCI-H322M lung 74% and 67.9% | HOP-62 NSCLC 76.9% and 43.3% | NCI-H460 lung 47.2% and 25.6% | HOP-92 NSCLC 67.6% and 85.6% | A549/ATCC NSCLC 48.8% and 46.3% | 786-0 renal 93% and 67.6% | COLO 205 colon 61.7% and 53.9% | DU-145 prostate 73% and 51.5% | K-562 leukemia 88.1% and 57.4% | MALME-3M melanoma 65.7% and 65.1% | MDA-MB-231 breast 92.8% and 75% | RXF 393 renal 98.1% and 82.7% | SF-268 CNS 98.8% and 83.1% | SF-295 CNS 94.1% and 93.7% | UACC-257 melanoma 77.2%
11.3% (inactive) and 5.65% (active): SF-539 CNS

O=[N+]([O-])c1ccc(NC(c2ccccc2)c2ccc3cccnc3c2O)cc1 (stereo not drawn)
active: NCI-H460 lung -16% | UACC-257 melanoma -4.88% | M14 melanoma 8.95%
inactive: NCI-H23 lung 32% | NCI-H226 lung 16.6% | NCI-H322M lung 29.8% | HOP-62 NSCLC 26.5% | HOP-92 NSCLC 62.5% | NCI-H522 lung 17.9% | A549/ATCC NSCLC 13.8% | 786-0 renal 18.3% | DU-145 prostate 22.5% | K-562 leukemia 13% | MALME-3M melanoma 17.2% | MDA-MB-231 breast 44.1% | RXF 393 renal 43.9% | SF-268 CNS 12.9% | SF-295 CNS 14.5% | SF-539 CNS 14%

Clc1ccc2sc(-c3ccccc3)nc2c1
inactive: NCI-H23 lung 101% | NCI-H226 lung 82.2% | NCI-H322M lung 102% | HOP-62 NSCLC 74.5% | NCI-H460 lung 80% | HOP-92 NSCLC 105% | NCI-H522 lung 82.5% | A549/ATCC NSCLC 71.4% | 786-0 renal 108% | DU-145 prostate 113% | K-562 leukemia 92.9% | MALME-3M melanoma 104% | MDA-MB-231 breast 80.3% | RXF 393 renal 103% | SF-268 CNS 96% | SF-295 CNS 100% | SF-539 CNS 95.5% | UACC-257 melanoma 65.6% | M14 melanoma 102%

CC(=O)/C(N=Nc1ccc(S(=O)(=O)c2ccc(N=N/C(C(C)=O)=C(/C)O)cc2)cc1)=C(\C)O
inactive: NCI-H23 lung 97.6% | NCI-H226 lung 114% | NCI-H322M lung 106% | HOP-62 NSCLC 103% | NCI-H460 lung 93.2% | HOP-92 NSCLC 90.3% | NCI-H522 lung 105% | A549/ATCC NSCLC 105% | 786-0 renal 112% | DU-145 prostate 104% | K-562 leukemia 111% | MALME-3M melanoma 106% | MDA-MB-231 breast 113% | RXF 393 renal 165% | SF-268 CNS 101% | SF-295 CNS 118% | SF-539 CNS 112% | UACC-257 melanoma 109% | M14 melanoma 105%

CC1=CC(=O)c2cccc(NC3=NCCO3)c21
inactive: NCI-H23 lung 100% | NCI-H226 lung 94.2% | NCI-H322M lung 99.4% | HOP-62 NSCLC 84.9% | NCI-H460 lung 107% | HOP-92 NSCLC 77.6% | NCI-H522 lung 87.8% | A549/ATCC NSCLC 92.3% | 786-0 renal 91.9% | DU-145 prostate 108% | K-562 leukemia 82.4% | MALME-3M melanoma 93.4% | MDA-MB-231 breast 102% | RXF 393 renal 117% | SF-268 CNS 100% | SF-295 CNS 95.1% | SF-539 CNS 95.7% | UACC-257 melanoma 94.2% | M14 melanoma 97.1%

CCOP(=O)(OCC)/C(C#N)=C/c1c(C)[nH]c2ccccc12
inactive: NCI-H23 lung 103% | NCI-H226 lung 84% | NCI-H322M lung 107% | HOP-62 NSCLC 89.1% | NCI-H460 lung 101% | HOP-92 NSCLC 84% | NCI-H522 lung 87.1% | A549/ATCC NSCLC 93.1% | 786-0 renal 106% | COLO 205 colon 107% | DU-145 prostate 107% | K-562 leukemia 94.6% | MALME-3M melanoma 105% | MDA-MB-231 breast 90.4% | RXF 393 renal 108% | SF-268 CNS 102% | SF-295 CNS 95.1% | SF-539 CNS 99% | UACC-257 melanoma 92.6% | M14 melanoma 92.4%

COc1ccc(CCn2cnn3c(=O)c4ccccc4nc3c2=O)cc1OC
inactive: NCI-H23 lung 97.6% and 114% | NCI-H226 lung 94.7% and 97% | NCI-H322M lung 103% and 110% | HOP-62 NSCLC 112% and 104% | NCI-H460 lung 105% and 118% | HOP-92 NSCLC 93.6% and 88.7% | NCI-H522 lung 112% and 97.6% | A549/ATCC NSCLC 104% and 106% | 786-0 renal 95.2% and 108% | DU-145 prostate 98.2% and 117% | K-562 leukemia 99.9% and 102% | MALME-3M melanoma 114% | MDA-MB-231 breast 110% and 101% | RXF 393 renal 103% and 115% | SF-268 CNS 93.8% and 108% | SF-295 CNS 111% | SF-539 CNS 101% and 97.4% | UACC-257 melanoma 101% and 112%
